Laboratory results from PubChem BioAssay (Tox21).
Records with an inconclusive call do not appear. Activity calls are given as the source filed them. Unless noted, the call rests on the fitted dose curve.

Experiments:
[1] = Nuclear factor erythroid 2-related factor 2/antioxidant responsive element (Nrf2/ARE) small molecule agonists: qHTS cell viability counter screen in human keratinocytes (AID 1919968; active means well fitted cell-killing curve with a large enough effect in the repeat runs; further: nearly all actives have a fitted effect of over 55% in size; further: potency means the concentration at half of the fitted maximal effect)
Procedure, shortened: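 KeratinoSens HaCaT cells, 1,500/well, preincubated 5 h, then exposed to compounds in DMSO for 23 h at 37 C/5% CO2. Viability read as CellTiter-Fluor fluorescence after 1 h, in the same wells as the ARE-luciferase read.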

[2] = Nuclear factor erythroid 2-related factor 2/antioxidant responsive element (Nrf2/ARE) small molecule agonists: luciferase reporter gene qHTS assay in human keratinocytes (AID 1919969); further: nearly all actives have a fitted effect of over 35% in size; further: potency means the concentration at half of the fitted maximal effect
[3] = biological target: Gonadotropin-releasing hormone receptor (Homo sapiens) (UniProt P30968); assay: Human gonadotropin-releasing hormone receptor (GnRHR) small molecule agonists, calcium flux assay in GnRHR-HEK293 cells (AID 1920063); further: nearly all actives have a fitted effect of over 35% in size
Procedure, shortened: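 HEK293 cells stably expressing human GnRHR were dye-loaded for 1 h at 37 C. Compound was added in agonist mode and fluorescence (Ex/Em 480/540) recorded kinetically for 3 min. Fifteen concentrations, triplicates.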

[4] = G protein-coupled receptor (GPCR) small molecule agonists, calcium flux assay: HEK293 wild type cell line counter screen (AID 1920065)
Procedure, shortened: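 Wild-type HEK293 cells plated 18 h, loaded with calcium dye 1 h at 37 C, then compounds added in agonist mode (ATP as positive control). Kinetic fluorescence Ex/Em 480/540 recorded 3 min at 1 sec intervals; 15 concentrations, triplicate.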

[5] = p53 small molecule agonists, cell-based qHTS assay with human liver microsomes (AID 1963577);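 further: p53 response element beta-lactamase reporter cells with liver microsomes plus NADPH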
Procedure, shortened: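 HLM-supplemented p53RE-bla reporter assay: 16 h compound exposure at 37 C, microsomes and NADPH each 0.5 mg/mL final, read by fluorescence intensity.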

[6] = p53 small molecule agonists, cell-based qHTS assay with rat liver microsomes (AID 1963578)
Procedure, shortened: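 Quantitative HTS of the Tox21 10K library: p53RE-bla cells, rat liver microsomes plus NADPH at 0.5 mg/mL final each, 16 h at 37 C, beta-lactamase fluorescence detection.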

[7] = p53 small molecule agonists, cell-based qHTS assay with human liver microsomes: qHTS cell viability counter screen (AID 1963579); further: nearly all actives have a fitted effect of over 45% in size
Procedure, shortened: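 Viability of p53RE-bla cells is measured as CellTiter-Glo luminescence following a 16 h, 37 C incubation with compound, liver microsomes from human donors and NADPH.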

[8] = p53 small molecule agonists, cell-based qHTS assay: qHTS cell viability counter screen (AID 1963581); further: nearly all actives have a fitted effect of over 45% in size
Procedure, shortened: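 p53RE-bla HCT-116 cells, compounds added 5 h after plating and incubated 16 h at 37 C. Cytotoxicity measured in the same wells as intracellular ATP by CellTiter-Glo luminescence after 30 min at room temperature.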

[9] = cAMP Responsive Elements (CRE) small molecule agonists, cell-based qHTS assay (AID 1963590)
Procedure, shortened: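 CRE-bla HEK 293T cells, 2,000/well in DMEM with 10% dialyzed FBS and 25 mM HEPES, pre-incubated 18 h at 37 C, then exposed to compound 3 h at 37 C. Beta-lactamase reporter read with LiveBLAzer B/G FRET substrate after 2 h at room temperature.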

[10] = cAMP Responsive Elements (CRE) small molecule antagonists, cell-based qHTS assay (AID 1963591; active means well fitted inhibition curve with a large enough effect in the signal ratio in the repeat runs, not every such curve was filed as active; the % refers to the signal ratio)
Procedure, shortened: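 CRE-bla HEK293T cells plated 18 h, then given compound plus NKH477 at 0.25 uM final for 3 h at 37C. Beta-lactamase reporter read with LiveBLAzer B/G FRET substrate after 2 h at room temperature.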

[11] = biological target: Beta-2 adrenergic receptor (Homo sapiens) (UniProt P07550); assay: Adrenergic beta2 receptor (ADRB2) small molecule antagonists, cell-based qHTS assay (AID 1963592); further: series mostly up to about 92 µM; nearly all actives have a fitted effect of over 50% in size
Procedure, shortened: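 Cells (CHO, stable ADRB2 overexpression) incubated 18-20hr at 37C; compounds added from DMSO; agonist mix (1nM isoproterenol, 100uM IBMX, 25uM Ro-20-1724) added; 0.5hr RT; d2-cAMP and anti-cAMP-cryptate added; 1hr RT; 665/615 nm read.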

[12] = biological target: D(2) dopamine receptor (Homo sapiens) (UniProt P14416); assay: Dopamine D2 receptor (DRD2) small molecule agonists, cell-based qHTS assay (AID 1963594); further: nearly all actives have a fitted effect of over 35% in size
Procedure, shortened: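 HEK293 cells stably expressing human DRD2, pre-treated with PDE inhibitor Ro20-1724 (0.1 mM final) and compound 10 min at room temperature, then stimulated with NKH477 (200nM […]) for 30 min. cAMP read by HTRF (665/620 nm).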

[13] = biological target: D(2) dopamine receptor (Homo sapiens) (UniProt P14416); assay: Dopamine D2 receptor (DRD2) small molecule antagonists, cell-based qHTS assay (AID 1963595; active means well fitted inhibition curve with a large enough effect in the signal ratio in the repeat runs, with a control signal flat; the % refers to the signal ratio)
Procedure, shortened: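 Antagonist mode in DRD2-HEK293 cells: after compound addition with 0.1 mM Ro20-1724, cells received quinpirole (12 nM) and NKH477 (200 nM) for 30 min at room temperature; HTRF cAMP read after 1 h detection.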

[14] = p53 small molecule agonists, cell-based qHTS assay with rat liver microsomes: qHTS cell viability counter screen (AID 1963580); further: nearly all actives have a fitted effect of over 45% in size
Procedure, shortened: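 p53RE-bla HCT-116 cells were exposed 16 h at 37 C to compounds with rat liver microsomes (0.5 mg/mL) and NADPH (0.5 mg/mL). Viability was measured in the same wells as ATP content by CellTiter-Glo luminescence.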

[15] = biological target: 5-hydroxytryptamine receptor 2A (Homo sapiens) (UniProt P28223); assay: 5-hydroxytryptamine receptor 2A (HTR2A) small molecule antagonists, cell-based qHTS assay (AID 1963586); further: nearly all actives have a fitted effect of over 45% in size
Procedure, shortened: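 Antagonist-mode intracellular calcium assay: DOI (4 nM) added after 5 min compound pre-incubation at room temperature to dye-loaded HTR2A-CHO cells. Fluorescence followed for 3 min, sampled every second.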

[16] = biological target: 5-hydroxytryptamine receptor 2A (Homo sapiens) (UniProt P28223); assay: 5-hydroxytryptamine receptor 2A (HTR2A) small molecule agonists, cell-based qHTS assay (AID 1963587); further: nearly all actives have a fitted effect of over 30% in size
Procedure, shortened: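 CHO cells stably expressing human HTR2A, plated 18 h, loaded with calcium dye 1 h at 37 C. Agonist mode: compounds added and intracellular calcium fluorescence recorded kinetically for 2 min at 1 sec intervals.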

[17] = p53 small molecule agonists, cell-based qHTS assay (AID 1963582; active means well fitted activation curve with a large enough effect in the signal ratio in the repeat runs, not every such curve was filed as active; the % refers to the signal ratio)
Procedure, shortened: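 p53RE-bla reporter cells, compounds added in DMSO after 5 h plating, incubated 16 h at 37 C. Beta-lactamase read via 2 h room-temperature LiveBLAzer B/G FRET substrate, fluorescence intensity.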

[18] = biological target: Muscarinic acetylcholine receptor M1 (Homo sapiens) (UniProt P11229); assay: Cholinergic receptor muscarinic 1 (CHRM1) small molecule antagonists, cell-based qHTS assay (AID 1963588); further: nearly all actives have a fitted effect of over 40% in size
Procedure, shortened: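 CHRM1-CHO calcium-flux assay, antagonist mode. Cells were seeded 18 h, dye-loaded 1 h at 37 C and given compound for 5 min at RT, then acetylcholine was added at 50nM. FDSS fluorescence was read 3 min; 15 concentrations, three runs.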

[19] = biological target: Beta-2 adrenergic receptor (Homo sapiens) (UniProt P07550); assay: Adrenergic beta2 receptor (ADRB2) small molecule agonists, cell-based qHTS assay (AID 1963593);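 further: CHO cells stably overexpressing human ADRB2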
Procedure, shortened: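 CHO cells stably over-expressing ADRB2 were plated overnight at 37C, then dosed with compounds plus a stimulation mix containing 100uM IBMX and 25uM Ro-20-1724 for 0.5hr at room temperature. cAMP was measured by HTRF competition, 1hr.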

[20] = biological target: Muscarinic acetylcholine receptor M1 (Homo sapiens) (UniProt P11229); assay: Cholinergic receptor muscarinic 1 (CHRM1) small molecule agonists, cell-based qHTS assay (AID 1963589); further: nearly all actives have a fitted effect of over 35% in size
Procedure, shortened: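 CHO cells stably expressing human CHRM1 were loaded with calcium dye for 1 h at 37 C, then compound was added in agonist mode. Intracellular calcium fluorescence was followed kinetically at 1 s intervals. Fifteen concentrations were tested in three independent runs.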

Measured: Potency

Sequence of 5-hydroxytryptamine receptor 2A (Homo sapiens) (P28223 whole entry, looked up): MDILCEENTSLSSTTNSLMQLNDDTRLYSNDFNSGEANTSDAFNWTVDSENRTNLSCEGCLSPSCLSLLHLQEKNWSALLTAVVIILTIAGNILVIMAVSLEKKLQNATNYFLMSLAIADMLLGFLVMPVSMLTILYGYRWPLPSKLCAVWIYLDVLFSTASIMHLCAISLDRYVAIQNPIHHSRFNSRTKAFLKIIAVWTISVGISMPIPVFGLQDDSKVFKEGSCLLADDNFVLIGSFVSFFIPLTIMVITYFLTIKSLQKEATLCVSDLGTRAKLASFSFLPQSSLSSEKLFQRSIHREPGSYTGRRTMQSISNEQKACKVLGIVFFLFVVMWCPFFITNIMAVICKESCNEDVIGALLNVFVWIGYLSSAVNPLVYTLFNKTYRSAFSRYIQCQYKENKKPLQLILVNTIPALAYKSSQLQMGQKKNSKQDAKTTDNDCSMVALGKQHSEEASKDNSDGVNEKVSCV
Sequence of D(2) dopamine receptor (Homo sapiens) (P14416 whole entry, looked up): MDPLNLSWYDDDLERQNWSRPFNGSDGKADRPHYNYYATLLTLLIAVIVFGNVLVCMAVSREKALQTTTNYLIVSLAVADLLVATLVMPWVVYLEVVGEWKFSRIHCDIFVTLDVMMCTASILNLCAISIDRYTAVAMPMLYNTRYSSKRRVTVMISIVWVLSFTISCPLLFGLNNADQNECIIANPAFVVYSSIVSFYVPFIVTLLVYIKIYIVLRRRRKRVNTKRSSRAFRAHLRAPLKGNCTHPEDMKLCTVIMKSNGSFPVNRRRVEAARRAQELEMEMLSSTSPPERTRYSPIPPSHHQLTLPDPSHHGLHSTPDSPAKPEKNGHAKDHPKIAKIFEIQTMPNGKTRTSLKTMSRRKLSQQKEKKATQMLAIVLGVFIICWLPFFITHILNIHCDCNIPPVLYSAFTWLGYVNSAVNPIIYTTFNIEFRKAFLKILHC
Sequence of Muscarinic acetylcholine receptor M1 (Homo sapiens) (P11229 whole entry, looked up): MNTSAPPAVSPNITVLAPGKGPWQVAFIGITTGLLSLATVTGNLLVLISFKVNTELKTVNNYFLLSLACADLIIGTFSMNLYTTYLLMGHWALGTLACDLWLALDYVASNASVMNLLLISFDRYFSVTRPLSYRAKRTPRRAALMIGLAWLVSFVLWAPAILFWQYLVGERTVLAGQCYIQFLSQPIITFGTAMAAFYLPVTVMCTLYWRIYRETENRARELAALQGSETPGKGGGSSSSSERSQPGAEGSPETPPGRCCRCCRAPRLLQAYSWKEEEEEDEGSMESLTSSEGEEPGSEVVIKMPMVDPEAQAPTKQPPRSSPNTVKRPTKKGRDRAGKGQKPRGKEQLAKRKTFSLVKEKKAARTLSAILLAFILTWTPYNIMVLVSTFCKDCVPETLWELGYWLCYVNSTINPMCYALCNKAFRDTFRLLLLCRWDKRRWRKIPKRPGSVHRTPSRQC
Sequence of Gonadotropin-releasing hormone receptor (Homo sapiens) (P30968 whole entry, looked up): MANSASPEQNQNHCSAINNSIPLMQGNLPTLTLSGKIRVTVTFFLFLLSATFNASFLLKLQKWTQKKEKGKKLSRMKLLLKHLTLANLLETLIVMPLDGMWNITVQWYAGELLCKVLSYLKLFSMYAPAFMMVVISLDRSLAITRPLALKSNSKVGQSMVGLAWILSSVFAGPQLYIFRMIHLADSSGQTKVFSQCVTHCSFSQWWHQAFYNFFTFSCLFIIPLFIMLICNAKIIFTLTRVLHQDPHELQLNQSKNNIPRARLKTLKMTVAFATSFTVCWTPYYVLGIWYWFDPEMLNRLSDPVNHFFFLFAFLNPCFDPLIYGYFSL
Sequence of Beta-2 adrenergic receptor (Homo sapiens) (P07550 whole entry, looked up): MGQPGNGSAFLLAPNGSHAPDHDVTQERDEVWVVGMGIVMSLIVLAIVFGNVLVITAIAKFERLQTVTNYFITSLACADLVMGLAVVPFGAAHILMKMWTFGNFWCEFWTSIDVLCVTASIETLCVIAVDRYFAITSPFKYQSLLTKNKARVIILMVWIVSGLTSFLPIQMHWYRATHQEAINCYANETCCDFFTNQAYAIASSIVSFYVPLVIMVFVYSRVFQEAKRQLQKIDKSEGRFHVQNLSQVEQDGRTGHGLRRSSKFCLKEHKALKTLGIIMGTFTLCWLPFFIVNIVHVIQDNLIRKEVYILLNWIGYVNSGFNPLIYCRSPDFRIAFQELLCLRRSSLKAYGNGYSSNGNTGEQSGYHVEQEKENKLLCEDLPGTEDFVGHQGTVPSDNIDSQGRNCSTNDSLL

CN1CCC(=C2c3ccccc3CC(=O)c3sccc32)CC1
not listed: [14] | [15] | [16] | [17] | [18] | [19] | [20]
inactive: all other assays above

C=C1C(CCl)(CCl)C2(Cl)C(Cl)C(Cl)C1(Cl)C2(Cl)Cl (configuration not stated)
active: [1] 38.1 µM | [2] 15.2 µM
inactive: [3] | [4] | [5] | [6] | [14] | [15] | [16] | [12] | [13]

CCNS(=O)(=O)c1ccc(C)cc1
not listed: [8] | [14] | [20]
inactive: all other assays above

Nc1nc(-c2ccc([N+](=O)[O-])cc2)cs1
not listed: [3] | [15]
inactive: all other assays above

CC(C)(O)CCCC1=CCC(C=O)CC1 (configuration not stated)
not listed: [3] | [15] | [19]
inactive: all other assays above

NS(=O)(=O)c1cc2c(cc1C(F)(F)F)NCNS2(=O)=O
not listed: [3] | [10] | [19]
inactive: all other assays above

C#CC(C)(CC)OC(=O)c1ccccc1C(=O)O (configuration not stated)
not listed: [3] | [12] | [13] | [18] | [19]
inactive: all other assays above

CC(=O)CC(=O)OC(C)(C)C
not listed: [3] | [15] | [17] | [20]
inactive: all other assays above

CC(C)(O)CCC(C)(C)O
not listed: [3] | [8] | [19]
inactive: all other assays above

CCCCCC(=O)OCC
not listed: [4] | [10] | [17]
inactive: all other assays above

Clc1cc(Cl)c(-c2c(Cl)c(Cl)cc(Cl)c2Cl)cc1Cl
not listed: [3] | [8] | [19]
inactive: all other assays above

C=CC(=O)O
not listed: [3] | [19]
inactive: all other assays above

Nc1ccc(C(=O)O)c(O)c1
not listed: [3] | [15] | [16] | [18] | [19] | [20]
inactive: all other assays above
